Assay in all cases: DAPPL (digital affinity profiling via proximity ligation, sequencing); 10 mM Tris-HCl pH 7.5, 50 mM NaCl, 1 mM DTT, 4% glycerol, room temperature, 30 min; GST-TFs on glutathione beads, 16-mer random dsDNA library, 0.1% formaldehyde crosslink after washing; high values mean tight binding
Assay [1] concerns the target T1, FEV (Homo sapiens, UniProt Q99581 1-238).
T1 sequence: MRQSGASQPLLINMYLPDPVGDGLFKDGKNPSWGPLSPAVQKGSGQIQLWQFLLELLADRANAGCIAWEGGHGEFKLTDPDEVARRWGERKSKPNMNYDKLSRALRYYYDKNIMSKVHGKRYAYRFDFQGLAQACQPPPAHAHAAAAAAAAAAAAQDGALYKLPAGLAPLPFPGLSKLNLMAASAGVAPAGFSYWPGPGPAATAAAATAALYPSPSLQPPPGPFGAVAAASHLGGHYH
To be noted: protein: recombinant; tags: N-terminal GST; dsDNA, one strand shown. The essentials: (§1)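 Yeast served to express human transcription factors as GST fusions, which were then captured on glutathione beads and labelled with DNA barcodes. Pooled with a tag-only sample, they were incubated with 200 nmole of a 16-mer random double-stranded DNA library for 30 min at room temperature in Tris/NaCl/DTT/glycerol buffer, washed, crosslinked with 0.1% formaldehyde, ligated by proximity, amplified by PCR and sequenced. Dividing each hexamer's read frequency for a factor by its frequency for the tag-only sample gives the binding signal.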

Assay [2] has as its target ETV5 (Homo sapiens, UniProt P41161 1-510). To be noted: protein: recombinant; tags: N-terminal GST; dsDNA, one strand shown. The essentials:
as §1

The target of assay [3] is HSF1 (Homo sapiens, UniProt Q00613 1-529). The conditions noted are these: protein: recombinant; tags: N-terminal GST; chain copies: 3; dsDNA, one strand shown. Summed up: as §1
Assay [4] deals with T2, SPIC (Homo sapiens, UniProt Q8N5J4 1-248).
T2 sequence: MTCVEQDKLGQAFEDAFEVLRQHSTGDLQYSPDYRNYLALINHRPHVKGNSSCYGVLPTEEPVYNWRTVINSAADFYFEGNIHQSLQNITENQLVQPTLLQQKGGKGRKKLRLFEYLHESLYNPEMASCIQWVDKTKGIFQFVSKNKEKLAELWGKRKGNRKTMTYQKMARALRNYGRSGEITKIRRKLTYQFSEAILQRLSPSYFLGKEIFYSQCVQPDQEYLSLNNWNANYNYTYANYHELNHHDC
To be noted: protein: recombinant; tags: N-terminal GST; dsDNA, one strand shown. Summed up: as §1

Assay [5] deals with ELF4 (Homo sapiens, UniProt Q99607 1-663). The conditions noted are these: protein: recombinant; tags: N-terminal GST; dsDNA, one strand shown. The essentials:
as §1

In assay [6] the target is T3, ELK4 (Homo sapiens, UniProt P28324-2 1-405).
T3 sequence: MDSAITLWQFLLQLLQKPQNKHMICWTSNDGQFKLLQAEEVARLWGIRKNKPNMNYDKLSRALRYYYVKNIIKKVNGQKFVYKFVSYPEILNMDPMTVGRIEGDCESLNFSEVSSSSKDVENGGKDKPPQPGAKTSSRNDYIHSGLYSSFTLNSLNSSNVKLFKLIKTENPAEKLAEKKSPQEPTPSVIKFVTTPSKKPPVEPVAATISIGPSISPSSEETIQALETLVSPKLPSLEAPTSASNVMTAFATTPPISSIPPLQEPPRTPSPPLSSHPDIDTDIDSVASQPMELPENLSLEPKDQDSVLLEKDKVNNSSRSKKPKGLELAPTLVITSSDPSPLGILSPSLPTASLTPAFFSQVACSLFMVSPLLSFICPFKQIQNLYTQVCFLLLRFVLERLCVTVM
The conditions noted are these: protein: recombinant; tags: N-terminal GST; dsDNA, one strand shown. Summed up: as §1

Assay [7] addresses T4, ETV2 (Homo sapiens, UniProt O00321 1-342).
T4 sequence: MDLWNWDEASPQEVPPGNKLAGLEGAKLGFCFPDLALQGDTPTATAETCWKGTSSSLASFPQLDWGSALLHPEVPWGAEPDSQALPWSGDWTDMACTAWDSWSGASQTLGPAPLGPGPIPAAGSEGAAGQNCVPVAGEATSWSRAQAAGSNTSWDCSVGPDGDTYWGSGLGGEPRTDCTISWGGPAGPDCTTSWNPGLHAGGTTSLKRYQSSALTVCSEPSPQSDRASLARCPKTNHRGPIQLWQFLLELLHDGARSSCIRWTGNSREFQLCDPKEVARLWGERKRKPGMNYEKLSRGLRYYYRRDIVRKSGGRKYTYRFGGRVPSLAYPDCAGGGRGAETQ
To be noted: protein: recombinant; tags: N-terminal GST; dsDNA, one strand shown. The essentials:
as §1

Assay [8] has as its target T5, ELF3 (Homo sapiens, UniProt P78545 1-371).
T5 sequence: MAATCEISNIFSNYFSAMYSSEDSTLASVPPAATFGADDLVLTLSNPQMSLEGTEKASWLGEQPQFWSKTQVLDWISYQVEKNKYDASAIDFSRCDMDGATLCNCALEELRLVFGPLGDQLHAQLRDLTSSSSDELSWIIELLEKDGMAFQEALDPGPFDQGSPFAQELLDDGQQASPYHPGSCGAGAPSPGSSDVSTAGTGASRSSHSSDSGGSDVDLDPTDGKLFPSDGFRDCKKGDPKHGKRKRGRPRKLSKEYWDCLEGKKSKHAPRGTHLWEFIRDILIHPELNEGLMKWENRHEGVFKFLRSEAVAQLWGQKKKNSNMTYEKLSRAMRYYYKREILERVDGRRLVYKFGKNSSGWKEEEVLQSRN
To be noted: protein: recombinant; tags: N-terminal GST; dsDNA, one strand shown. The essentials:
as §1

Assay [9] has as its target CRX (Homo sapiens, UniProt O43186 1-299). The conditions noted are these: protein: recombinant; tags: N-terminal GST; dsDNA, one strand shown. The essentials:
as §1

Assay [10] deals with ETV1 (Homo sapiens, UniProt P50549 1-477). The conditions noted are these: protein: recombinant; tags: N-terminal GST; dsDNA, one strand shown. The essentials: as §1
In assay [11] the target is T6, ERF (Homo sapiens, UniProt P50548 1-548).
T6 sequence: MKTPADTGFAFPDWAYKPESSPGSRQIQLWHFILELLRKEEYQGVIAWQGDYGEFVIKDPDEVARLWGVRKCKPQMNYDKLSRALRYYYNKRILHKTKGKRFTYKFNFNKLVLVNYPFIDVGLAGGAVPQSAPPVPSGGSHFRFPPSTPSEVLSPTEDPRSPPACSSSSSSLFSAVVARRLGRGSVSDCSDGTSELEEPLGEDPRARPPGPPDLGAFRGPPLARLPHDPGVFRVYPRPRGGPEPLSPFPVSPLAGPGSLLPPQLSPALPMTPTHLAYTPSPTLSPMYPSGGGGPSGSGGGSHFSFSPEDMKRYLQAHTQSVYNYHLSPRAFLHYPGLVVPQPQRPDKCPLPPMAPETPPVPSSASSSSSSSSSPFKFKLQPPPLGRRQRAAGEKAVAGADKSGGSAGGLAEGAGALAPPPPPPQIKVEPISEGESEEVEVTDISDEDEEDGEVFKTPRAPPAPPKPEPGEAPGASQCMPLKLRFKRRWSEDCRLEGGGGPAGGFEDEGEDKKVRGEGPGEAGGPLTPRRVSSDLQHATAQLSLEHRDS
The conditions noted are these: protein: recombinant; tags: N-terminal GST; dsDNA, one strand shown. Summed up: as §1

For assay [12], the target named is T7, ETV3L (Homo sapiens, UniProt Q6ZN32 1-361).
T7 sequence: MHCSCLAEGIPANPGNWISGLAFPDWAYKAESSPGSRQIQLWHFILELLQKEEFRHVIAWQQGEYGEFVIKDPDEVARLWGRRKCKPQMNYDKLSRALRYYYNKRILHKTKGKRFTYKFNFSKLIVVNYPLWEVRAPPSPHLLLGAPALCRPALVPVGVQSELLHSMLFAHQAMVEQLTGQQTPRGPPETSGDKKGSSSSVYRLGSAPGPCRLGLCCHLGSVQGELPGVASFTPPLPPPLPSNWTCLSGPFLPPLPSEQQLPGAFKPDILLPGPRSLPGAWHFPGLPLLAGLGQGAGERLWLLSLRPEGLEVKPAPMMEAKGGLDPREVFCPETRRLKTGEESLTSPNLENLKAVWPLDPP
To be noted: protein: recombinant; tags: N-terminal GST; dsDNA, one strand shown. The essentials:
as §1

Assay [13] deals with T8, ETS2 (Homo sapiens, UniProt P15036 1-469).
T8 sequence: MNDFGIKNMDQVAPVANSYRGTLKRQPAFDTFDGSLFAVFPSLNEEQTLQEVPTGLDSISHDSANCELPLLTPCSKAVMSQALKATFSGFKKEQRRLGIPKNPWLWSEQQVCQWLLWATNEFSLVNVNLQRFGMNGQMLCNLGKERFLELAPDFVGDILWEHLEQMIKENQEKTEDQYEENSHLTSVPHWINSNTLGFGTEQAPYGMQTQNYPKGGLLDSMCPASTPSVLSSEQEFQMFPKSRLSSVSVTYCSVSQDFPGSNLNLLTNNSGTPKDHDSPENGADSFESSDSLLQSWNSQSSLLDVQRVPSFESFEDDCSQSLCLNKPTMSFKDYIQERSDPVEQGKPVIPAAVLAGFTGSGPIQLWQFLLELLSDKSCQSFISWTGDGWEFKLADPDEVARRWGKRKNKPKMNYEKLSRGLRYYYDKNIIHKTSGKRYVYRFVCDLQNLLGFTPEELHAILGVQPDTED
To be noted: protein: recombinant; tags: N-terminal GST; dsDNA, one strand shown. The essentials:
as §1

For assay [14], the target named is T9, SPDEF (Homo sapiens, UniProt O95238 1-335).
T9 sequence: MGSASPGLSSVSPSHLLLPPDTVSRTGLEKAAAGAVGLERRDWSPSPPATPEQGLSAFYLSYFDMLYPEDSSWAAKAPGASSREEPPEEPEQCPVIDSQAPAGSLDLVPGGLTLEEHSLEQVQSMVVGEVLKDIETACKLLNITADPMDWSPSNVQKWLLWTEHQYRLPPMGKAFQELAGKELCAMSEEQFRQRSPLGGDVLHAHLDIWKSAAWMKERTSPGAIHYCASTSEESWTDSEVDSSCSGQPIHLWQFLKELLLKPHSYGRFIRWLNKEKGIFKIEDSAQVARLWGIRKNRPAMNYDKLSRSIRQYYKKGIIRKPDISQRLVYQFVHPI
To be noted: protein: recombinant; tags: N-terminal GST; dsDNA, one strand shown. The essentials: as §1

Assay [15] addresses T10, ETV7 (Homo sapiens, UniProt Q9Y603 1-341).
T10 sequence: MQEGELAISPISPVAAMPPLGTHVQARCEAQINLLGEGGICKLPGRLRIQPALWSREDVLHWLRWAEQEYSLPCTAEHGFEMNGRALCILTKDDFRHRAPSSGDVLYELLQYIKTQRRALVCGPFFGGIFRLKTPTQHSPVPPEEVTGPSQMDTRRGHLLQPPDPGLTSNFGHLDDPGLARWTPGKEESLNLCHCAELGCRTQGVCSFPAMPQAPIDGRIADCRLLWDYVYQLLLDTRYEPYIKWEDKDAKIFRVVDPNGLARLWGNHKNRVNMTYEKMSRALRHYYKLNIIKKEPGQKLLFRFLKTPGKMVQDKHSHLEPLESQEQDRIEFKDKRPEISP
To be noted: protein: recombinant; tags: N-terminal GST; dsDNA, one strand shown. Summed up:
as §1

For assay [16], the target named is T11, ELF5 (Homo sapiens, UniProt Q9UKW6-2 1-255).
T11 sequence: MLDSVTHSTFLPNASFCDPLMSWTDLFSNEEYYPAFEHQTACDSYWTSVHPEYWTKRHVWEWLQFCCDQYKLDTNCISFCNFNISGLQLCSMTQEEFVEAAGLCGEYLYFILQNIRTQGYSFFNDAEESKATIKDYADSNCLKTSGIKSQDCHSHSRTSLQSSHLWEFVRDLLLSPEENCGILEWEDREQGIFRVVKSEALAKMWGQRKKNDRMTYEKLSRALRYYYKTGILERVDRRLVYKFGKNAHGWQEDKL
To be noted: protein: recombinant; tags: N-terminal GST; dsDNA, one strand shown. Summed up:
as §1

Assay [17] deals with T12, ETV3 (Homo sapiens, UniProt P41162-2 1-143).
T12 sequence: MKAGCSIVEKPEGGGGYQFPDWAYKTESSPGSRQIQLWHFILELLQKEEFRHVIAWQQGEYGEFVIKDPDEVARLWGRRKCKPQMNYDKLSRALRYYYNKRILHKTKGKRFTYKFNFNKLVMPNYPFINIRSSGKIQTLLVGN
To be noted: protein: recombinant; tags: N-terminal GST; dsDNA, one strand shown. The essentials: as §1

For assay [18], the target named is ETV6 (Homo sapiens, UniProt P41212 1-452). The conditions noted are these: protein: recombinant; tags: N-terminal GST; dsDNA, one strand shown. Summed up:
as §1

ELF4, sequence (Q99607 whole entry): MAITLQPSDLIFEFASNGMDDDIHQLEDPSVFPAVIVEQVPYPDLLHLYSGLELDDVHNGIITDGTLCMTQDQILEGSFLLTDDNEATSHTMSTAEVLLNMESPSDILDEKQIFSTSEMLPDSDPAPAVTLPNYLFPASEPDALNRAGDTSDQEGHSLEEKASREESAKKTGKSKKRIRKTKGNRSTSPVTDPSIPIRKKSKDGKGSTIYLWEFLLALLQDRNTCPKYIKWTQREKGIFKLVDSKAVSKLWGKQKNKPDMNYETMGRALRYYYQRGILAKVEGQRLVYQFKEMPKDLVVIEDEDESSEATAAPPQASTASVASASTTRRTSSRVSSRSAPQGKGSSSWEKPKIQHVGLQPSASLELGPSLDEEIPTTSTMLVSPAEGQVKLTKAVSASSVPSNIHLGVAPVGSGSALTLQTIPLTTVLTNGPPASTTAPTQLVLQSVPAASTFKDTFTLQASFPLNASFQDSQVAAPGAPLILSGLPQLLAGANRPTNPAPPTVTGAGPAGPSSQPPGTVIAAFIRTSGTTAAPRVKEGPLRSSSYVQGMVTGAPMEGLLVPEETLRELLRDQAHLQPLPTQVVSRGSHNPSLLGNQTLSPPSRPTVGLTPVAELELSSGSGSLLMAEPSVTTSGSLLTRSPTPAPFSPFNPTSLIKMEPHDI
CRX, sequence (O43186 whole entry): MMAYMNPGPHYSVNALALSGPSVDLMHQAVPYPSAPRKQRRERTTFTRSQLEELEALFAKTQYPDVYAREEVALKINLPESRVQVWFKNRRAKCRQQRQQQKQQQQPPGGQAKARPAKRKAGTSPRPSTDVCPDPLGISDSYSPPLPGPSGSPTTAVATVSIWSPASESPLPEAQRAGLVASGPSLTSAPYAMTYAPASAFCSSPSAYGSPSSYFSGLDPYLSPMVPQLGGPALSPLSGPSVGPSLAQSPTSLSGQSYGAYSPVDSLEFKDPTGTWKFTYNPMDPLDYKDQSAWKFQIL
ETV5, sequence (P41161 whole entry): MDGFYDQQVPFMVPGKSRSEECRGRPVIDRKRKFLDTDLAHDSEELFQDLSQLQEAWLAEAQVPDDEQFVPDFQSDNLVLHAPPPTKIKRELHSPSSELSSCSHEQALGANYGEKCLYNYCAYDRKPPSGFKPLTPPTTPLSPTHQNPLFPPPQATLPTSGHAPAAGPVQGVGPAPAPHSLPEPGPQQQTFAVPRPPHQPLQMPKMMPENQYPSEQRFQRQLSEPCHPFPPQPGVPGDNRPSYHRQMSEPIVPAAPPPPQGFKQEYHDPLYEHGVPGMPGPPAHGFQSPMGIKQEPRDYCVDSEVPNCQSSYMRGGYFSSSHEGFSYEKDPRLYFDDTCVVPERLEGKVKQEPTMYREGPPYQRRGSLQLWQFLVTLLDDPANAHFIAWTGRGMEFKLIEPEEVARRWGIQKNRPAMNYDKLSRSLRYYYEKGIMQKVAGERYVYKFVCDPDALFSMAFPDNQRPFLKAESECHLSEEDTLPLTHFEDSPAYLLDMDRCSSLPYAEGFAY
HSF1, sequence (Q00613 whole entry): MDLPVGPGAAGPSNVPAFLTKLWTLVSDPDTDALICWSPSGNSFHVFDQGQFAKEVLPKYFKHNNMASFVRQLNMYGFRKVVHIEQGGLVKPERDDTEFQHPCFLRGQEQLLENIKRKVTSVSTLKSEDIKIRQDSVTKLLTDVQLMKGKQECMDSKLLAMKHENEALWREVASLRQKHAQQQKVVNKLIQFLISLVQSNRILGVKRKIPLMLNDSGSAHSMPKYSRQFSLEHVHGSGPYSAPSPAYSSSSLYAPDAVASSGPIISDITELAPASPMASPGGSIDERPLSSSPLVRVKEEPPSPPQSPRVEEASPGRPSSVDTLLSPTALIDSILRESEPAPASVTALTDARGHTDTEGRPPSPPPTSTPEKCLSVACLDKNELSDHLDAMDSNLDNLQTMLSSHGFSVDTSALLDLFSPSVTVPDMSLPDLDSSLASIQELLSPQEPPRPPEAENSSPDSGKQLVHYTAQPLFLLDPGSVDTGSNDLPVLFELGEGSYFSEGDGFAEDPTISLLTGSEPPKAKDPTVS
ETV6, sequence (P41212 whole entry): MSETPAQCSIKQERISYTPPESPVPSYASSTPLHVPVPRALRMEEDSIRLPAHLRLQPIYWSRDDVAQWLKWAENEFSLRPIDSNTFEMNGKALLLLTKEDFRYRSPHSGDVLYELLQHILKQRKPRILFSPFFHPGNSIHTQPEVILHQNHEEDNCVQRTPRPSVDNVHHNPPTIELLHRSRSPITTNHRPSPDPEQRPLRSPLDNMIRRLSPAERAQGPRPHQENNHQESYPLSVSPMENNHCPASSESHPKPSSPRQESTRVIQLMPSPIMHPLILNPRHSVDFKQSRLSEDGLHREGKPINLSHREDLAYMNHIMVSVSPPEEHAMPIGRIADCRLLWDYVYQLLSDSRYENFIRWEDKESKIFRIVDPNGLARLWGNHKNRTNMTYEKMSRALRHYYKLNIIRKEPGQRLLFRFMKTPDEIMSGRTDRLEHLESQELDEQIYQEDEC
ETV1, sequence (P50549 whole entry): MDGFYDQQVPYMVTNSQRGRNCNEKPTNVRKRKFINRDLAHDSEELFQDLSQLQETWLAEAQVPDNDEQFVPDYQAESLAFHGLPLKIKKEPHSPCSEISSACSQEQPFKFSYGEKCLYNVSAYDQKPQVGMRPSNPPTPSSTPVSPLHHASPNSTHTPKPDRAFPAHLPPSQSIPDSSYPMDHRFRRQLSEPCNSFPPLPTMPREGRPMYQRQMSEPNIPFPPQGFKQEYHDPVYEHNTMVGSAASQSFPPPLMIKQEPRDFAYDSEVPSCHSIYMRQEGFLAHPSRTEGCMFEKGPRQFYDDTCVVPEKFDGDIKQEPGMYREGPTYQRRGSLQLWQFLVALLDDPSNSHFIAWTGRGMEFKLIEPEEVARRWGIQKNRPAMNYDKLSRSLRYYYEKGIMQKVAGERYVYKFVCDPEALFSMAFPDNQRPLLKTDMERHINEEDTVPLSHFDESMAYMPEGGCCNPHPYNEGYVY

Turning to TTTGCA, the binding signal in [1] was 1.18 fold enrichment (6-mer frequency, TF over GST control); in assay [2], 1.22 fold enrichment (6-mer frequency, TF over GST control); in assay [3] it was 1.26 fold enrichment (6-mer frequency, TF over GST control); in [4], 1.23 fold enrichment (6-mer frequency, TF over GST control); in assay [5] it was 1.29 fold enrichment (6-mer frequency, TF over GST control); in [6] it was 1.3 fold enrichment (6-mer frequency, TF over GST control). In addition, the binding signal in [7] is 1.24 fold enrichment (6-mer frequency, TF over GST control); in assay [8], 1.28 fold enrichment (6-mer frequency, TF over GST control); in assay [9], 1.48 fold enrichment (6-mer frequency, TF over GST control); in [10] it was 1.29 fold enrichment (6-mer frequency, TF over GST control); in assay [11], 1.13 fold enrichment (6-mer frequency, TF over GST control); in [12], 1.31 fold enrichment (6-mer frequency, TF over GST control). The binding signal in [13] is 1.14 fold enrichment (6-mer frequency, TF over GST control); in [14], 1.23 fold enrichment (6-mer frequency, TF over GST control); in assay [15], 1.21 fold enrichment (6-mer frequency, TF over GST control); in [16], 1.24 fold enrichment (6-mer frequency, TF over GST control); in assay [17] it was 1.26 fold enrichment (6-mer frequency, TF over GST control); in assay [18], 1.32 fold enrichment (6-mer frequency, TF over GST control).

The values are drawn from PMC7862700, “An all-to-all approach to the identification of sequence-specific readers for epigenetic DNA modifications on cytosine”.
